Drawing on PubChem BioAssay (NCATS), this text covers outcome for 28 compounds.

Activity calls are given as the source filed them. The call rests on the fitted dose curve; in most records, active means well fitted inhibition curve with a large enough effect; inconclusive means small, poorly fitted or top-dose-only effect; inactive means flat fitted curve, though single readings scatter.

In this test the target is Luciferin 4-monooxygenase (Photinus pyralis) (UniProt P08659). Put plainly: Primary firefly luciferase (FLuc) qHTS assay for identification of artifact compounds. (AID 1845220). Further: nearly all actives have a fitted effect of over 60% in size. The following applies: purified firefly luciferase, luminescence, 5 min; series mostly up to 54.1 µM. The text has this: PI: Alexander Tropsha Ph.D.
UNC Eshelman School of Pharmacy
University of North Carolina, Chapel Hill, North Carolina
Hits from high-throughput screening (HTS) of chemical libraries are often false positives due to their interference with the assay detection technology. In response to this problem, we generated the largest publicly available library of chemical liabilities and developed a free webtool to predict HTS artifacts, both of which are described herein. More specifically, we generated, curated, and integrated HTS datasets for thiol reactivity, redox activity, and luciferase (firefly and nano) activity. Using these curated datasets, we developed and validated several Quantitative Structure-Interference Relationship (QSIR) models to predict nuisance behavior. […] These models were employed for virtual profiling of the National Center for Advancing Translational Science's (NCATS) in-house library, and 256 compounds for each assay were selected for the experimental validation of nuisance behavior. The BA for these external predictions ranged from 58 to 78% for compounds within the applicability domains of the models. […] The models developed in this study, along with aggregation models previously developed by our group (SCAM Detective) were implemented in "Liability Predictor," an online tool which may be used as part of chemical library design or for triaging HTS hits. Both the models and the curated datasets are publicly available at https://liability.mml.unc.edu/.
SEQUENCE No. (e.g., 1, 2, 3, etc.); […] (e.g., Cells, Incubation, Reagent, etc.); VALUE; DESCRIPTION.
1; Reagent; 3 uL; Luciferase substrate mixture.
2; Compounds and control; 16 nL; Kalypsis pin tool (Wako USA) equipped with a 1536-well pin head.
4; Reagent; 1 uL; Luciferase enzyme.
6; Detection; Luminescence, ViewLux microplate reader.
NOTES (numbers refer to Sequence numbers above)
1. 3 uL of luciferase substrate mixture containing D-luciferin and ATP (final concentrations of 10 uM and 10 uM, respectively) in assay buffer (10 mM Mg-acetate, 0.01% Tween-20, 0.05% bovine serum albumin, 50 mM Tris acetate, pH 7.6) was dispensed into all wells of a 1536-well assay plate (solid-bottom white plate; Greiner Bio One, Monroe, NC).
2. A Wako Pin-tool (Wako Automation, Richmond, VA) was used to transfer 16 nL of compounds (consisting of 7-plates in qHTS format, final concentration range 18.3 nM to 114 uM) or control PTC124 (final concentration range 1.22 nM to 40 uM).
3. 15 min. incubation at room temperature protected from light.
4. 1 uL of luciferase enzyme (final concentration 10 nM, Photinus pyralis luciferase) or buffer was dispensed for a final assay volume of 4 uL.
5. Plates were centrifuged (121xg, 15 seconds) and incubated for 5 minutes.
6. Samples were read for luminescence on a ViewLux CCD imager (PerkinElmer). Data were normalized to no-enzyme (0% activity) and no-inhibitor (DMSO; 100%) controls and the resulting percent inhibition data were fitted to a 4-parameter Hill equation using NCATS in-house software.
With `CC(C)(C)CC(C)(C)c1ccc(OCCOCC[N+](C)(C)Cc2ccccc2)cc1`, the outcome was inactive.

On to `CC(CCc1ccccc1)NCC(O)c1ccc(O)c(C(N)=O)c1` (stereo not drawn), for which the call was inactive.

Regarding `COc1cccc(OC)c1C(=O)N[C@@H]1C(=O)N2[C@@H]1SC(C)(C)[C@@H]2C(=O)O`, the compound was called inactive.

`Cc1ccc(C(=O)C(C)CN2CCCCC2)cc1` (stereo not drawn): the compound was classed as inactive.

As to `CCCCS(=O)(=O)N[C@@H](Cc1ccc(OCCCCC2CCNCC2)cc1)C(=O)O`, the call was inactive.

With `CC(=O)OCC(=O)[C@@]1(O)[C@H](C)C[C@H]2[C@@H]3CCC4=CC(=O)C=C[C@]4(C)[C@@]3(F)[C@@H](O)C[C@@]21C`, the outcome was inactive.

As for `CN1[C@@H]2CC[C@H]1CC(OC(=O)c1c[nH]c3ccccc13)C2` (stereo partly drawn), the result was inactive.

`OC[C@H]1O[C@H](O[C@]2(CCl)O[C@H](CCl)[C@@H](O)[C@@H]2O)[C@H](O)[C@@H](O)[C@H]1Cl`: the compound was classed as inactive.

As for `C#C[C@]1(OC(C)=O)CC[C@H]2[C@@H]3CCC4=C[C@@H](OC(C)=O)CC[C@@H]4[C@H]3CC[C@@]21C`, the compound was classed as inactive.

Consider `CN(C)CCCOc1nn(Cc2ccccc2)c2ccccc12`, for which the compound was classed as inactive.

`CN1C(CCl)Nc2cc(Cl)c(S(N)(=O)=O)cc2S1(=O)=O` (stereo not drawn): the compound was classed as inactive.

For `CC(C)(C)NC(=O)[C@@H]1CN(Cc2cccnc2)CCN1C[C@@H](O)C[C@@H](Cc1ccccc1)C(=O)N[C@H]1c2ccccc2C[C@H]1O`, the compound was called inactive.

As to `Cc1onc(-c2c(Cl)cccc2Cl)c1C(=O)N[C@@H]1C(=O)N2[C@@H]1SC(C)(C)[C@@H]2C(=O)O`, the compound was classed as inactive.

`CC(C)n1nc(-c2cc3cc(O)ccc3[nH]2)c2c(N)ncnc21`: the outcome was inactive.

As to `COC(=O)CCc1ccc(OCC(O)CNC(C)C)cc1` (stereo not drawn), the compound was called inactive.

Take `Cc1ccc(Nc2c(F)cccc2Cl)c(CC(=O)O)c1`: the compound was classed as inactive.

On to `CN1CCN(C(c2ccccc2)c2ccccc2)CC1`, for which the call was inactive.

For the compound `NC(=NCCCCCCN=C(N)/N=C(\N)Nc1ccc(Cl)cc1)/N=C(\N)Nc1ccc(Cl)cc1`, the compound was classed as inactive.

Take `O=c1[nH]c(=O)n([C@H]2CCCO2)cc1F`: the outcome was inactive.

Consider `O=C(OCCOCCO)c1ccccc1Nc1cccc(C(F)(F)F)c1`, for which the compound was classed as inactive.

On to `COc1ccc(CN2CCN(C(c3ccc(F)cc3)c3ccc(F)cc3)CC2)c(OC)c1OC`, for which the outcome was inactive.

In the case of `COC(=O)C1=C(C)NC(C)=C(C(=O)O[C@@H]2CCCN(Cc3ccccc3)C2)[C@@H]1c1cccc([N+](=O)[O-])c1`, the compound was called inactive.

Regarding `CC(=O)OCC(=O)[C@@]1(O)CC[C@H]2[C@@H]3CCC4=CC(=O)C=C[C@]4(C)[C@H]3[C@@H](O)C[C@@]21C`, the compound was classed as inactive.

For `Cc1cc2c(cc1CC(=O)c1sccc1S(=O)(=O)Nc1onc(C)c1Cl)OCO2`, the outcome was inactive.

In the case of `Nc1ccn([C@@H]2O[C@H](CO)[C@@H](O)C2(F)F)c(=O)n1`, the compound was called inactive.

Take `Cc1nc2n(c(=O)c1CCN1CCC(c3noc4cc(F)ccc34)CC1)CCC[C@H]2O`: the compound was called inactive.

`CC(=O)O[C@]1(C(C)=O)CC[C@H]2[C@@H]3C[C@H](C)C4=CC(=O)CC[C@]4(C)[C@H]3CC[C@@]21C`: the call was inactive.

As for `Cc1ccccc1C(=O)Nc1ccc(C(=O)N2CCCC(N(C)C)c3ccccc32)cc1` (stereo not drawn), the compound was classed as inactive.
